# Data published in PMC7862700, “An all-to-all approach to the identification of sequence-specific readers for epigenetic DNA modifications on cytosine”.
# Columns and labels:
# Test in all cases: DAPPL (digital affinity profiling via proximity ligation, sequencing); 10 mM Tris-HCl pH 7.5, 50 mM NaCl, 1 mM DTT, 4% glycerol, room temperature, 30 min; GST-TFs on glutathione beads, 16-mer random dsDNA library, 0.1% formaldehyde crosslink after washing; high values mean tight binding
# FEV = biological target: T1, FEV (Homo sapiens, UniProt Q99581 1-238); details: protein: recombinant; tags: N-terminal GST; dsDNA, one strand shown
# T1 sequence: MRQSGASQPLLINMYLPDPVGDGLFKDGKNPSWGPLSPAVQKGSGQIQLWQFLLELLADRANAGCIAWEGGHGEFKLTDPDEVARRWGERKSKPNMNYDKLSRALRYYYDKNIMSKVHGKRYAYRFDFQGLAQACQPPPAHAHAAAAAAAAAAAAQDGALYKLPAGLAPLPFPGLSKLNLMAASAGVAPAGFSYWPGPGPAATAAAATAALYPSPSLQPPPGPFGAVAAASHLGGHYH
# Procedure, shortened: (§1)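 Binding signal is given per hexamer as its read frequency for a factor divided by its frequency in the tag-only sample. GST-fused human transcription factors were expressed in yeast, captured on glutathione beads, barcoded with DNA and pooled with that sample, then incubated with 200 nmole of a 16-mer random double-stranded DNA library in Tris/NaCl/DTT/glycerol buffer for 30 min at room temperature. The pools were then washed, crosslinked, proximity-ligated, amplified by PCR and sequenced on an Illumina NextSeq500.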
# ETV5 = ETV5 (Homo sapiens, UniProt P41161 1-510); details: protein: recombinant; tags: N-terminal GST; dsDNA, one strand shown
# Procedure, shortened: as §1
# HSF1 = HSF1 (Homo sapiens, UniProt Q00613 1-529); details: protein: recombinant; tags: N-terminal GST; chain copies: 3; dsDNA, one strand shown
# Procedure, shortened: as §1
# SPIC = biological target: T2, SPIC (Homo sapiens, UniProt Q8N5J4 1-248); details: protein: recombinant; tags: N-terminal GST; dsDNA, one strand shown
# T2 sequence: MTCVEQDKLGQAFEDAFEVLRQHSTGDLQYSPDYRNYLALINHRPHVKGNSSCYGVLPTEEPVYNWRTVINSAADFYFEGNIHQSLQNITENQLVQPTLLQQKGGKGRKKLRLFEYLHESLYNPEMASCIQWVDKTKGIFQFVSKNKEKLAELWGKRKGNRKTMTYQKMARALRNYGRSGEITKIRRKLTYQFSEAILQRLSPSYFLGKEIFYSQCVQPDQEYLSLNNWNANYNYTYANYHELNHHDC
# Procedure, shortened: as §1
# ELF4 = ELF4 (Homo sapiens, UniProt Q99607 1-663); details: protein: recombinant; tags: N-terminal GST; dsDNA, one strand shown
# Procedure, shortened: as §1
# ELK4 = biological target: T3, ELK4 (Homo sapiens, UniProt P28324-2 1-405); details: protein: recombinant; tags: N-terminal GST; dsDNA, one strand shown
# T3 sequence: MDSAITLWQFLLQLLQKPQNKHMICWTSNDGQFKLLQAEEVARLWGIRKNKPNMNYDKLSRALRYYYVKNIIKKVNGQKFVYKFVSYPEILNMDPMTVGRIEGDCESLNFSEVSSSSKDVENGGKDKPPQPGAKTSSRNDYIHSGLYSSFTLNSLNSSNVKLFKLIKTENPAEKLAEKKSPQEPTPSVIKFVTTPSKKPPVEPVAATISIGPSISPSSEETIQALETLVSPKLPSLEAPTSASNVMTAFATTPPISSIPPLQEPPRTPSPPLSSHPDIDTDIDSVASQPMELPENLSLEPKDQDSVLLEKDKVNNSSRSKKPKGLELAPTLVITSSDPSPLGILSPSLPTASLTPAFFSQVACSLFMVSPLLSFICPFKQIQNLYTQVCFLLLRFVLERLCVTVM
# Procedure, shortened: as §1
# ETV2 = biological target: T4, ETV2 (Homo sapiens, UniProt O00321 1-342); details: protein: recombinant; tags: N-terminal GST; dsDNA, one strand shown
# T4 sequence: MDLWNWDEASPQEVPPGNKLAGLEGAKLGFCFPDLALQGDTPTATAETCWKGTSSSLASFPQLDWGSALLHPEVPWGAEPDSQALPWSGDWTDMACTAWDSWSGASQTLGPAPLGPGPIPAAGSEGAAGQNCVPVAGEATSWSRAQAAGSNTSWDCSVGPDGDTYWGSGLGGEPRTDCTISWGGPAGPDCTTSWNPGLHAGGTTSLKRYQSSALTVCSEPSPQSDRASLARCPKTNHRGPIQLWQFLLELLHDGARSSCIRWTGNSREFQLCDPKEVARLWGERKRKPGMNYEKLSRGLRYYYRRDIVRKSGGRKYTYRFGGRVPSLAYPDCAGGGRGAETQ
# Procedure, shortened: as §1
# ELF3 = biological target: T5, ELF3 (Homo sapiens, UniProt P78545 1-371); details: protein: recombinant; tags: N-terminal GST; dsDNA, one strand shown
# T5 sequence: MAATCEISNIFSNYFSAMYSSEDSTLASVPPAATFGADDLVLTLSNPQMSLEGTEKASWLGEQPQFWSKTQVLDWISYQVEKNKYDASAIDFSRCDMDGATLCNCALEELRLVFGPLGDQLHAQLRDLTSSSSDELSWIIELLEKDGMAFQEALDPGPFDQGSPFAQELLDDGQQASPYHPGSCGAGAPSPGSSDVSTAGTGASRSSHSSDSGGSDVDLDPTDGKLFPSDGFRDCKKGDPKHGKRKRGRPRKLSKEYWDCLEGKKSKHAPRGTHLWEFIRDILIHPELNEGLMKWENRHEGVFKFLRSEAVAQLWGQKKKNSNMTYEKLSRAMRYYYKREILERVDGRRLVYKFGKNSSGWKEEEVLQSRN
# Procedure, shortened: as §1
# CRX = CRX (Homo sapiens, UniProt O43186 1-299); details: protein: recombinant; tags: N-terminal GST; dsDNA, one strand shown
# Procedure, shortened: as §1
# ETV1 = ETV1 (Homo sapiens, UniProt P50549 1-477); details: protein: recombinant; tags: N-terminal GST; dsDNA, one strand shown
# Procedure, shortened: as §1
# ERF = biological target: T6, ERF (Homo sapiens, UniProt P50548 1-548); details: protein: recombinant; tags: N-terminal GST; dsDNA, one strand shown
# T6 sequence: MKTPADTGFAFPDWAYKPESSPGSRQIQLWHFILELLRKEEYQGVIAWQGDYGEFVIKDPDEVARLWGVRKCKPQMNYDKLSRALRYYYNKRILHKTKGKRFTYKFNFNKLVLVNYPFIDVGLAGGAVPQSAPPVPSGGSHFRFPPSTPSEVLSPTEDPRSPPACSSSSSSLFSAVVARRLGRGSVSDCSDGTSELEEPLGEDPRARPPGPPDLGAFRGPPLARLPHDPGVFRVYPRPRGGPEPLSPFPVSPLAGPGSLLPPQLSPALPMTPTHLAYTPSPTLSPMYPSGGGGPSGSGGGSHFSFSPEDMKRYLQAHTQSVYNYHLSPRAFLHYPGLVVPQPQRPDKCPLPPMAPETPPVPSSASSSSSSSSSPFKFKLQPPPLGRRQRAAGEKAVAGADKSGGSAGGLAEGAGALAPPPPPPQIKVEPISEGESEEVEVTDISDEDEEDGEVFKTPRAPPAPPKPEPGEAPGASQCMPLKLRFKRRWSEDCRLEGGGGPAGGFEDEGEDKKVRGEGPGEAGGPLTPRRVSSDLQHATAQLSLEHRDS
# Procedure, shortened: as §1
# ETV3L = biological target: T7, ETV3L (Homo sapiens, UniProt Q6ZN32 1-361); details: protein: recombinant; tags: N-terminal GST; dsDNA, one strand shown
# T7 sequence: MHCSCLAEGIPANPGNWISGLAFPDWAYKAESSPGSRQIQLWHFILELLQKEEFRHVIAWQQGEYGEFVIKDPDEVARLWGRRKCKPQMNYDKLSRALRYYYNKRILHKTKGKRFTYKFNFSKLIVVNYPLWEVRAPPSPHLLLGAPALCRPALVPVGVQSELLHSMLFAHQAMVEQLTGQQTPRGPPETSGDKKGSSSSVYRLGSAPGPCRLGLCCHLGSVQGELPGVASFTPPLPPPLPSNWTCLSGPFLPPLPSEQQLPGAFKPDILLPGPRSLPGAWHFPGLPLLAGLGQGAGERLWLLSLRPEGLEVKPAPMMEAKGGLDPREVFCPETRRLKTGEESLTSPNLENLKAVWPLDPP
# Procedure, shortened: as §1
# ETS2 = biological target: T8, ETS2 (Homo sapiens, UniProt P15036 1-469); details: protein: recombinant; tags: N-terminal GST; dsDNA, one strand shown
# T8 sequence: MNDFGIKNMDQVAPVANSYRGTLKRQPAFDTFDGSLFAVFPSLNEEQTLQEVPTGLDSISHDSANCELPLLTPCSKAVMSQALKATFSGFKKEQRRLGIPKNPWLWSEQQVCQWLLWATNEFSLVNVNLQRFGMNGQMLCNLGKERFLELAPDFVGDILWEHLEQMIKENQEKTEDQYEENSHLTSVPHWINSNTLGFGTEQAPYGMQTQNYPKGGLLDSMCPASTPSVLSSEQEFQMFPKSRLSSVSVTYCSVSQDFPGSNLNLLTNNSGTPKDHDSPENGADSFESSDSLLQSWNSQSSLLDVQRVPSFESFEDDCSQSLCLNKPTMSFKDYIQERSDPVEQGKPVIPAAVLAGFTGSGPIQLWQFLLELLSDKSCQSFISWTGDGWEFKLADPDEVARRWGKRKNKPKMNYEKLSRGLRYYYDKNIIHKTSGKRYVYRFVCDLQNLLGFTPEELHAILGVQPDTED
# Procedure, shortened: as §1
# SPDEF = biological target: T9, SPDEF (Homo sapiens, UniProt O95238 1-335); details: protein: recombinant; tags: N-terminal GST; dsDNA, one strand shown
# T9 sequence: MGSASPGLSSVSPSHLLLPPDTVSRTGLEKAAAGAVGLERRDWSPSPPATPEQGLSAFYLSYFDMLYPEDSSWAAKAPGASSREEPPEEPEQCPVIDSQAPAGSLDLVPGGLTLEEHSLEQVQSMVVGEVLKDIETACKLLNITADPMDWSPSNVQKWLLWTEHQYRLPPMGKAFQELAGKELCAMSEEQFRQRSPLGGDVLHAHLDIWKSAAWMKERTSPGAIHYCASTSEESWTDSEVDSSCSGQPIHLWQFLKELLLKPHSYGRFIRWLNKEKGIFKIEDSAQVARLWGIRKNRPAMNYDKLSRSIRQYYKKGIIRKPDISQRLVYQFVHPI
# Procedure, shortened: as §1
# ETV7 = biological target: T10, ETV7 (Homo sapiens, UniProt Q9Y603 1-341); details: protein: recombinant; tags: N-terminal GST; dsDNA, one strand shown
# T10 sequence: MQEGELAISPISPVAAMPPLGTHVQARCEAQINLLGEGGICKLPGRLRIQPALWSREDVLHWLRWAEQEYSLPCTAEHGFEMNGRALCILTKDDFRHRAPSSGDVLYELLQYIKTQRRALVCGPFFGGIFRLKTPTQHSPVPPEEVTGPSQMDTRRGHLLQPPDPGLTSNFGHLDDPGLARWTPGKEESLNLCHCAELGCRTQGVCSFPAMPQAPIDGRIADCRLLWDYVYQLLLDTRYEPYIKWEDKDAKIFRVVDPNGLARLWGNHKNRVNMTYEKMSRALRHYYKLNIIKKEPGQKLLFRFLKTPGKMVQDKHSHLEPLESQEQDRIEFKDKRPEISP
# Procedure, shortened: as §1
# ELF5 = biological target: T11, ELF5 (Homo sapiens, UniProt Q9UKW6-2 1-255); details: protein: recombinant; tags: N-terminal GST; dsDNA, one strand shown
# T11 sequence: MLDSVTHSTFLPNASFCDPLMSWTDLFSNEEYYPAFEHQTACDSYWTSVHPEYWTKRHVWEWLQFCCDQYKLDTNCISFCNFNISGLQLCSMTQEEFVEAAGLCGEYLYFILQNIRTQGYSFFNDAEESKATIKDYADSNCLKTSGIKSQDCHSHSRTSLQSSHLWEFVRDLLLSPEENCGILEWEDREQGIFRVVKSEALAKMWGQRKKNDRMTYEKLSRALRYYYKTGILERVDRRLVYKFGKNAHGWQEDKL
# Procedure, shortened: as §1
# ETV3 = biological target: T12, ETV3 (Homo sapiens, UniProt P41162-2 1-143); details: protein: recombinant; tags: N-terminal GST; dsDNA, one strand shown
# T12 sequence: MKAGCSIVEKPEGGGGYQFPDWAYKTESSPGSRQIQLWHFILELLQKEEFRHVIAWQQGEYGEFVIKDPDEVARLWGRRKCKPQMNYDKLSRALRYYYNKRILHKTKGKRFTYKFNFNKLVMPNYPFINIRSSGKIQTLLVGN
# Procedure, shortened: as §1
# ETV6 = ETV6 (Homo sapiens, UniProt P41212 1-452); details: protein: recombinant; tags: N-terminal GST; dsDNA, one strand shown
# Procedure, shortened: as §1
# Sequence of ETV6 (P41212 whole entry): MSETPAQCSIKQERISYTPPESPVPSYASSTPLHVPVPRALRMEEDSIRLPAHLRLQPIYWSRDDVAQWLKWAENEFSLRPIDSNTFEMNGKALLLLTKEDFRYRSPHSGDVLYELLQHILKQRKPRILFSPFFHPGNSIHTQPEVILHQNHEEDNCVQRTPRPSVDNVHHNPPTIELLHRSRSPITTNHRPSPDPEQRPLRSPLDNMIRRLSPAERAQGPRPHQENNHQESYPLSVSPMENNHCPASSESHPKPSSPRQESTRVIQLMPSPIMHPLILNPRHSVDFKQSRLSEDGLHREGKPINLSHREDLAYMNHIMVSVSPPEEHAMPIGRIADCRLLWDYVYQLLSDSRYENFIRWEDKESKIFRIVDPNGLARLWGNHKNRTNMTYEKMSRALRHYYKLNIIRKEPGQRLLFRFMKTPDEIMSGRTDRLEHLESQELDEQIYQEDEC
# Sequence of ELF4 (Q99607 whole entry): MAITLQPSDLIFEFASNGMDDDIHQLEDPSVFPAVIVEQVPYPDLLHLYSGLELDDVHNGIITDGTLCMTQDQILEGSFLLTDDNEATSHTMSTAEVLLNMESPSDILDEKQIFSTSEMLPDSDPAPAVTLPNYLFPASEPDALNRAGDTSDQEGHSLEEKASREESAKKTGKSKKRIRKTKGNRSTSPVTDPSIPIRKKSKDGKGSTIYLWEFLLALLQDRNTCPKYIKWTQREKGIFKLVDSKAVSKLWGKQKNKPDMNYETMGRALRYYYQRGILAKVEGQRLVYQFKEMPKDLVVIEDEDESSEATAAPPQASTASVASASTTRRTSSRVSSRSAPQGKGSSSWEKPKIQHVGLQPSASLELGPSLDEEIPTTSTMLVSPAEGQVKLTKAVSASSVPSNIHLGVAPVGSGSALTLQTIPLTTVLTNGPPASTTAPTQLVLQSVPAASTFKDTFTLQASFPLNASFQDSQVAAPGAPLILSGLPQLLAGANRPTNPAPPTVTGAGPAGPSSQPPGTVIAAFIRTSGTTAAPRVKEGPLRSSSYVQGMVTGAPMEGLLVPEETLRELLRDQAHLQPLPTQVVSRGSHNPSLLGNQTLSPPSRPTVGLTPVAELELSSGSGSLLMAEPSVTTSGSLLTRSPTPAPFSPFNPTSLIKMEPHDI
# Sequence of ETV1 (P50549 whole entry): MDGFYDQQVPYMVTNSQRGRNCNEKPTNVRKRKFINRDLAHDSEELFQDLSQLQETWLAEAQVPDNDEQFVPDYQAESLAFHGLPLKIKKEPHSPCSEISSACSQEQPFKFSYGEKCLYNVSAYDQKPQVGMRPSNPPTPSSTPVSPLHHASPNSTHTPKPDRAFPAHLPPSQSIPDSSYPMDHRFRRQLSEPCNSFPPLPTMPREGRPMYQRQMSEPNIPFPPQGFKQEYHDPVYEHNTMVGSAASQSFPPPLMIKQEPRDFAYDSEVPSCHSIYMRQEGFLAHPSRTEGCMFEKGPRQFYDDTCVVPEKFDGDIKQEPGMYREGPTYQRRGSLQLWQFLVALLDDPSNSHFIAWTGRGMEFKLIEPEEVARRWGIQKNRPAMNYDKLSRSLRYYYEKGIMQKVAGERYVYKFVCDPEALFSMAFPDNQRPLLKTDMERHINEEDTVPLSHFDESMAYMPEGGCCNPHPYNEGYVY
# Sequence of CRX (O43186 whole entry): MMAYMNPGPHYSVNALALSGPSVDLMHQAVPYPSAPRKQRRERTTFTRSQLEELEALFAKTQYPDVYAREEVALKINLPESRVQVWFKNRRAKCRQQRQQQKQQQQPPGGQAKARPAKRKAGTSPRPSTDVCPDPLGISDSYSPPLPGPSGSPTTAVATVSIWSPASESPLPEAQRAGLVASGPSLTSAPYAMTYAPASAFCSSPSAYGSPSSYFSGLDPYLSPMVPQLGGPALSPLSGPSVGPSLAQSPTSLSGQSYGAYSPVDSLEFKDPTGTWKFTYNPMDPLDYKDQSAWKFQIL
# Sequence of ETV5 (P41161 whole entry): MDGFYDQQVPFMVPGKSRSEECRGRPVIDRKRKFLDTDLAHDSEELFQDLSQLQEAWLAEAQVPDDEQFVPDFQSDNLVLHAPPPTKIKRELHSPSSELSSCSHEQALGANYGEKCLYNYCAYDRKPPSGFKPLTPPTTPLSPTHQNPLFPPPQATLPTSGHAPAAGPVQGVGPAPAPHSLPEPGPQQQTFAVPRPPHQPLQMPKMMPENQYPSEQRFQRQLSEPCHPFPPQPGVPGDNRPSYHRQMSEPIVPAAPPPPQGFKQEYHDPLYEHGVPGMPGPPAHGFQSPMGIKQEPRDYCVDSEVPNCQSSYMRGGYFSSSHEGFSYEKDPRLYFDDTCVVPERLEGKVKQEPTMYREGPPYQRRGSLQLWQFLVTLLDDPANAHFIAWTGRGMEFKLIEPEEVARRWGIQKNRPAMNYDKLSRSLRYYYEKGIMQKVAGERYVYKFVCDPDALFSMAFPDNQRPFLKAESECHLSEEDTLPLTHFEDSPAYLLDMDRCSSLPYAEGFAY
# Sequence of HSF1 (Q00613 whole entry): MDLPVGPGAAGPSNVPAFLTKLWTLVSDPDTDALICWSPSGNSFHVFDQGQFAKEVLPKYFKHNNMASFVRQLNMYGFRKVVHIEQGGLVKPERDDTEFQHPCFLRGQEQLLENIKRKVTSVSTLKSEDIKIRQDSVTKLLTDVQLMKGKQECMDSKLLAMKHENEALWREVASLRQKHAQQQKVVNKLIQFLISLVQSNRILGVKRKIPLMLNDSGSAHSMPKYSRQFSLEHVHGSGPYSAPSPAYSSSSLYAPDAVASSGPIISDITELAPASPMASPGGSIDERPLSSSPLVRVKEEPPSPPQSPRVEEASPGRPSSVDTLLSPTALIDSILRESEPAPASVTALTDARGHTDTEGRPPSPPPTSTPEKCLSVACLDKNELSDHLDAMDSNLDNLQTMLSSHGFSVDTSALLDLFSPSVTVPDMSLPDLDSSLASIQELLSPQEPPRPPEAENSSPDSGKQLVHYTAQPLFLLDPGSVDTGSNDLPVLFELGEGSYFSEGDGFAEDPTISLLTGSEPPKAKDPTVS
sequence,measurement,setting,value
CTGAAT,binding signal,FEV,"1.32 fold enrichment (6-mer frequency, TF over GST control)"
same,binding signal,ETV5,"1.29 fold enrichment (6-mer frequency, TF over GST control)"
same,binding signal,HSF1,"1.37 fold enrichment (6-mer frequency, TF over GST control)"
same,binding signal,SPIC,"1.29 fold enrichment (6-mer frequency, TF over GST control)"
same,binding signal,ELF4,"1.29 fold enrichment (6-mer frequency, TF over GST control)"
same,binding signal,ELK4,"1.31 fold enrichment (6-mer frequency, TF over GST control)"
same,binding signal,ETV2,"1.5 fold enrichment (6-mer frequency, TF over GST control)"
same,binding signal,ELF3,"1.15 fold enrichment (6-mer frequency, TF over GST control)"
same,binding signal,CRX,"1.34 fold enrichment (6-mer frequency, TF over GST control)"
same,binding signal,ETV1,"1.36 fold enrichment (6-mer frequency, TF over GST control)"
same,binding signal,ERF,"1.47 fold enrichment (6-mer frequency, TF over GST control)"
same,binding signal,ETV3L,"1.32 fold enrichment (6-mer frequency, TF over GST control)"
same,binding signal,ETS2,"1.32 fold enrichment (6-mer frequency, TF over GST control)"
same,binding signal,SPDEF,"1.53 fold enrichment (6-mer frequency, TF over GST control)"
same,binding signal,ETV7,"1.17 fold enrichment (6-mer frequency, TF over GST control)"
same,binding signal,ELF5,"1.18 fold enrichment (6-mer frequency, TF over GST control)"
same,binding signal,ETV3,"1.29 fold enrichment (6-mer frequency, TF over GST control)"
same,binding signal,ETV6,"1.22 fold enrichment (6-mer frequency, TF over GST control)"
